Data from PubChem BioAssay (NCI).
“And” between values parts separate entries of the source, which are not always exact repeats. Equal values may be shown once. Compounds without any hit were thinned out: in the full panel of roughly 83,000, 20% have a hit.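 Single-concentration screen, 48 h exposure, 96-well plates. Endpoint: percent growth. Below 10 = active.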 The source made the active and inactive calls. Starred links: 1 amine or outer side, 2 acyl side, 3 side chain; linkers in the order of their positions; H or OH if unused. Positions of bridges follow the written chain, without caps; N, C: chain ends. Non-standard residues stand in square brackets, D forms with d. Residues, ends and D or L forms follow the SMILES beside them. Chains are numbered I, II in the order given. Actinocin(9to1) = Cc1c2oc3c(C)ccc(C(=O)[*:1])c3nc-2c(C(=O)[*:2])c(N)c1=O; aThr = C[C@H](O)[C@H](N)C(=O)O; NMeV = CN[C@H](C(=O)O)C(C)C; Sar = CNCC(=O)O

What was measured:
Assay in all cases: NCI-60 one-dose screen, 48 h (100 = growth as untreated, 0 = no growth, -100 = all killed)
HT29 colon = system: HT29 colon
SNB-75 CNS = system: SNB-75 CNS
SNB-19 CNS = system: SNB-19 CNS
U251 CNS = system: U251 CNS
PC-3 prostate = system: PC-3 prostate
SK-MEL-5 melanoma = system: SK-MEL-5 melanoma
UACC-62 melanoma = system: UACC-62 melanoma
LOX IMVI melanoma = system: LOX IMVI melanoma
SK-MEL-28 melanoma = system: SK-MEL-28 melanoma
SK-MEL-2 melanoma = system: SK-MEL-2 melanoma
EKVX NSCLC = system: EKVX NSCLC
SN12C renal = system: SN12C renal
UO-31 renal = system: UO-31 renal
TK-10 renal = system: TK-10 renal
ACHN renal = system: ACHN renal
CAKI-1 renal = system: CAKI-1 renal
A498 renal = system: A498 renal
CCRF-CEM leukemia = system: CCRF-CEM leukemia
MOLT-4 leukemia = system: MOLT-4 leukemia
RPMI-8226 leukemia = system: RPMI-8226 leukemia

Measured: growth

Cc1cc(NCCCN(C)C)c2ccc3c(ccc4c(NCCCN(C)C)cc(C)nc43)c2n1
active: HT29 colon; 10 µM -50.9% | SNB-75 CNS; 10 µM -90% | SNB-19 CNS; 10 µM -32.8% | U251 CNS; 10 µM -30.5% | PC-3 prostate; 10 µM -56.3% | SK-MEL-5 melanoma; 10 µM -97.6% | UACC-62 melanoma; 10 µM -96.9% | LOX IMVI melanoma; 10 µM -76% | SK-MEL-28 melanoma; 10 µM -97.6% | SK-MEL-2 melanoma; 10 µM -62.8% | EKVX NSCLC; 10 µM -34.1% | SN12C renal; 10 µM -49.6% | UO-31 renal; 10 µM -54.7% | TK-10 renal; 10 µM -42.2% | ACHN renal; 10 µM -75.2% | CAKI-1 renal; 10 µM -41.7% | A498 renal; 10 µM -87.6% | CCRF-CEM leukemia; 10 µM -28.7% | MOLT-4 leukemia; 10 µM -24.3% | RPMI-8226 leukemia; 10 µM -11.3%

CN1CCN(c2ccc3nc(-c4ccc5nc(-c6ccc(O)cc6)[nH]c5c4)[nH]c3c2)CC1
active: SK-MEL-5 melanoma; 10 µM -19.3%
inactive: HT29 colon; 10 µM 82.1% | SNB-75 CNS; 10 µM 54.9% | SNB-19 CNS; 10 µM 106% | U251 CNS; 10 µM 87.5% | PC-3 prostate; 10 µM 69.7% | UACC-62 melanoma; 10 µM 39.5% | LOX IMVI melanoma; 10 µM 93.9% | SK-MEL-2 melanoma; 10 µM 108% | EKVX NSCLC; 10 µM 105% | SN12C renal; 10 µM 88.9% | UO-31 renal; 10 µM 103% | TK-10 renal; 10 µM 111% | ACHN renal; 10 µM 94.4% | CAKI-1 renal; 10 µM 92.6% | CCRF-CEM leukemia; 10 µM 74% | MOLT-4 leukemia; 10 µM 76.4% | RPMI-8226 leukemia; 10 µM 107%

COc1ccc2c(C)cc(N/N=C/c3sccc3C)nc2c1
active: UACC-62 melanoma; 100 µM -100% | TK-10 renal; 100 µM -82.7% and -100%

CN(C)CCC(=O)c1c[nH]c2ccccc12
inactive: HT29 colon; 10 µM 101% | SNB-75 CNS; 10 µM 99.8% | SNB-19 CNS; 10 µM 112% | U251 CNS; 10 µM 106% | PC-3 prostate; 10 µM 84.3% | SK-MEL-5 melanoma; 10 µM 113% | UACC-62 melanoma; 10 µM 113% | LOX IMVI melanoma; 10 µM 103% | SK-MEL-28 melanoma; 10 µM 115% | SK-MEL-2 melanoma; 10 µM 105% | EKVX NSCLC; 10 µM 111% | SN12C renal; 10 µM 104% | UO-31 renal; 10 µM 77.3% | TK-10 renal; 10 µM 103% | ACHN renal; 10 µM 105% | CAKI-1 renal; 10 µM 94.4% | A498 renal; 10 µM 126% | CCRF-CEM leukemia; 10 µM 96.2% | MOLT-4 leukemia; 10 µM 93.6% | RPMI-8226 leukemia; 10 µM 98.1%

Cc1c2oc3c(C)ccc(C(=O)N[C@@H]4C(=O)N[C@H](C(C)C)C(=O)N5CCC[C@H]5C(=O)N(C)CC(=O)N(C)[C@@H](C(C)C)C(=O)O[C@H]4C)c3nc-2c(C(=O)N[C@@H]2C(=O)N[C@H](C(C)C)C(=O)N3CCC[C@H]3C(=O)N(C)CC(=O)N(C)[C@@H](C(C)C)C(=O)O[C@H]2C)c(N)c1=O (I: [aThr][dV]P[Sar][NMeV] / II: [aThr][dV]P[Sar][NMeV]; ester I:1-I:C, II:1-II:C; linker I:N-II:N via Actinocin(9to1))
active: HT29 colon; 10 µM -24.1% | SNB-75 CNS; 10 µM -73.6% | SNB-19 CNS; 10 µM -0.258% | U251 CNS; 10 µM 6.96% | PC-3 prostate; 10 µM 0.295% | SK-MEL-5 melanoma; 10 µM -94.8% | UACC-62 melanoma; 10 µM -74.5% | LOX IMVI melanoma; 10 µM 9.98% | SK-MEL-2 melanoma; 10 µM -53.1% | EKVX NSCLC; 10 µM -11% | UO-31 renal; 10 µM -12.6% | TK-10 renal; 10 µM 9.15% | ACHN renal; 10 µM 3.24% | CAKI-1 renal; 10 µM -13.7% | CCRF-CEM leukemia; 10 µM 0.799% | MOLT-4 leukemia; 10 µM -7.29% | RPMI-8226 leukemia; 0.0025 µM 3.42% | RPMI-8226 leukemia; 10 µM -21.3%
inactive: HT29 colon; 0.0025 µM 29.4% | SNB-75 CNS; 0.0025 µM 39.6% | SNB-19 CNS; 0.0025 µM 38.2% | U251 CNS; 0.0025 µM 22.1% | PC-3 prostate; 0.0025 µM 42.8% | SK-MEL-5 melanoma; 0.0025 µM 30.8% | UACC-62 melanoma; 0.0025 µM 36.5% | LOX IMVI melanoma; 0.0025 µM 24.3% | SK-MEL-2 melanoma; 0.0025 µM 75.4% | EKVX NSCLC; 0.0025 µM 54% | SN12C renal; 0.0025 µM 46.6% | SN12C renal; 10 µM 14.9% | UO-31 renal; 0.0025 µM 99.4% | TK-10 renal; 0.0025 µM 87.7% | ACHN renal; 0.0025 µM 62% | CAKI-1 renal; 0.0025 µM 92.2% | A498 renal; 0.0025 µM 32.4% | CCRF-CEM leukemia; 0.0025 µM 42.3% | MOLT-4 leukemia; 0.0025 µM 23%

O=c1[nH]cc(F)c(=O)[nH]1
inactive: HT29 colon; 10 µM 43.6% and 42.6% | HT29 colon; 25 µM 27.1% | HT29 colon; 50 µM 31.4% | SNB-75 CNS; 10 µM 73.5% and 90.2% | SNB-75 CNS; 25 µM 65.9% | SNB-75 CNS; 50 µM 63.8% | SNB-19 CNS; 10 µM 75.7% and 83.3% | SNB-19 CNS; 25 µM 65.9% | SNB-19 CNS; 50 µM 66.7% | U251 CNS; 10 µM 74.7% and 78.7% | U251 CNS; 25 µM 50.3% | U251 CNS; 50 µM 61.1% | PC-3 prostate; 10 µM 73.6% and 75.1% | PC-3 prostate; 25 µM 58.2% | PC-3 prostate; 50 µM 64.8% | SK-MEL-5 melanoma; 25 µM 33.7% | SK-MEL-5 melanoma; 50 µM 59.5% | UACC-62 melanoma; 10 µM 51.9% and 48.4% | UACC-62 melanoma; 25 µM 39.7% | UACC-62 melanoma; 50 µM 54% | LOX IMVI melanoma; 10 µM 41.7% and 51% | LOX IMVI melanoma; 25 µM 30.4% | LOX IMVI melanoma; 50 µM 35.7% | SK-MEL-28 melanoma; 10 µM 62.2% | SK-MEL-28 melanoma; 50 µM 50.9% | SK-MEL-2 melanoma; 10 µM 71.4% and 106% | SK-MEL-2 melanoma; 25 µM 95.5% | SK-MEL-2 melanoma; 50 µM 73% | EKVX NSCLC; 10 µM 74.3% and 82.4% | EKVX NSCLC; 25 µM 58.4% | EKVX NSCLC; 50 µM 62.8% | SN12C renal; 10 µM 57% and 73% | SN12C renal; 25 µM 54% | SN12C renal; 50 µM 46.3% | UO-31 renal; 10 µM 29.3% and 41.7% | UO-31 renal; 25 µM 41.3% | UO-31 renal; 50 µM 38.2% | TK-10 renal; 10 µM 71.2% | TK-10 renal; 25 µM 66.9% | ACHN renal; 10 µM 39.8% and 60.1% | ACHN renal; 25 µM 39.3% | ACHN renal; 50 µM 36.9% | CAKI-1 renal; 10 µM 28.5% and 63.3% | CAKI-1 renal; 25 µM 39.4% | CAKI-1 renal; 50 µM 43.2% | A498 renal; 10 µM 40.1% | A498 renal; 50 µM 52.6% | CCRF-CEM leukemia; 10 µM 56.3% and 65.9% | CCRF-CEM leukemia; 25 µM 57.1% | CCRF-CEM leukemia; 50 µM 50% | MOLT-4 leukemia; 10 µM 57.5% and 74.9% | MOLT-4 leukemia; 25 µM 43.1% | MOLT-4 leukemia; 50 µM 37.6% | RPMI-8226 leukemia; 10 µM 39.4% and 59.5% | RPMI-8226 leukemia; 25 µM 41.4%
45.5% (inactive) and -28.2% (active): SK-MEL-5 melanoma; 10 µM
active: A498 renal; 25 µM -16.3%

Nc1ccc2cc(Br)c3ccccc3c2c1
inactive: HT29 colon; 10 µM 87.9% | SNB-75 CNS; 10 µM 50% | SNB-19 CNS; 10 µM 56.3% | U251 CNS; 10 µM 65.6% | PC-3 prostate; 10 µM 65.2% | SK-MEL-5 melanoma; 10 µM 75.3% | UACC-62 melanoma; 10 µM 73.8% | SK-MEL-28 melanoma; 10 µM 80.8% | SK-MEL-2 melanoma; 10 µM 103% | EKVX NSCLC; 10 µM 31.3% | SN12C renal; 10 µM 63.8% | UO-31 renal; 10 µM 42.9% | TK-10 renal; 10 µM 85.8% | ACHN renal; 10 µM 66% | CAKI-1 renal; 10 µM 20.1% | A498 renal; 10 µM 77.5% | CCRF-CEM leukemia; 10 µM 37.8% | MOLT-4 leukemia; 10 µM 28.2% | RPMI-8226 leukemia; 10 µM 40%
